Screening data as filed in PubChem BioAssay.
The list is not random: actives were taken first. Their share in the collection is about 4.2%.
VDR inh = blocks the human vitamin D receptor | P11473 | VDR-SRC2-3 peptide fluorescence polarization, 2 h | Potency, µM, for the others: max response, negative = inhibition, hits mostly inhibitors | 400,000 compounds, 0.93% hits | AID 504847
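The screen uses fluorescence polarization to detect compounds that interfere with recruitment of the SRC2-3 coactivator peptide to VDR; plates are read after 2 h at room temperature.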
Sfp inh = blocks B. subtilis Sfp PPTase activity. Q9F4F7. Biochemical Sfp PPTase activity, qHTS. Potency, µM, inactives show largest response in the series, negative = inhibition, usual class: inhibitors. 310,000 compounds, 3.5% hits;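 note: the enzyme is Sfp with the accession as filed and its product quenches rhodamine fluorescence; 0% = enzyme reaction without inhibitor and -100% = no enzyme wells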
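Fluorescence-quenching assay: 15 nM Sfp-PPTase preincubated 15 min at room temperature with compound, then 5 uM rhodamine-CoA and 12.5 uM BHQ-2-labelled YbbR peptide added. Fluorescence (ex 525/em 598 nm) read at start and after 30 min; difference gives rate.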
ALOX12 inh = ALOX12 (human) lipoxygenase inhibition | purified 12hLO, xylenol orange hydroperoxide absorbance | P18054 | 580,000 compounds, 1.1% hits | Potency, µM (series often up to 108 µM), without a hit: at the top dose activity change, negative = inhibition, actives largely listed as inhibitors
Target sequence (P18054 whole entry, looked up): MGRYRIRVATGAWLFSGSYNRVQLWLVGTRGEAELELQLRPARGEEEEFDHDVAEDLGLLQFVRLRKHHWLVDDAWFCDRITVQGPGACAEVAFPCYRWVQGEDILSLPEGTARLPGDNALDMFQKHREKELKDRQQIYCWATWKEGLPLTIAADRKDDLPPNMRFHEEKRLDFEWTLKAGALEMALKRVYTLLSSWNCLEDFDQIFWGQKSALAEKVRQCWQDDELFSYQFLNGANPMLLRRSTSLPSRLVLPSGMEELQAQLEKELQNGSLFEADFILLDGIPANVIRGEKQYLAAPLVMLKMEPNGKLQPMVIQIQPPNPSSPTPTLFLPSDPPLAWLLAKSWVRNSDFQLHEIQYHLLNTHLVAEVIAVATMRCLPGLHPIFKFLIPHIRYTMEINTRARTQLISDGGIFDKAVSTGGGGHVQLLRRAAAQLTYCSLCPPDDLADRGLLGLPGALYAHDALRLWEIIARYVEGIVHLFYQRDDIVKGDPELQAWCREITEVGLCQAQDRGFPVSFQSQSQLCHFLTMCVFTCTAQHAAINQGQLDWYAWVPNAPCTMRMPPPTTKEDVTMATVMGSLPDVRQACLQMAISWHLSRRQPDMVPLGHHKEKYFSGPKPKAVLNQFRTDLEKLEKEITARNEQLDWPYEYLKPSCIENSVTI
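Purified human 12hLO at 150 nM in 25 mM Hepes, 0.01% Triton X-100, pH 7.0, preincubated 15 min at room temperature with compound. Reaction started with 40 uM arachidonic acid, 30 min at room temperature. Hydroperoxide measured by Fe-xylenol orange, 573/405 nm absorbance ratio.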
PLK1 PBD inh = PLK1 (human) polo-box domain binding inhibition; Plk1 PBD binding of FITC phosphopeptide, fluorescence polarization; P53350; 360,000 compounds, 2.8% hits; Potency, µM, for the others: max response, negative = inhibition, most hits filed as inhibitors; note: series mostly up to about 57 µM; nearly all actives have a fitted effect of over 65% in size
Active calls of the source: *; u = inconclusive; x = not tested or not shown; ! = a repeat was not active; [ ] = another dose, or the depositor's remark. Calls come from the whole dose curve; as a rule, active = well fitted curve in the direction sought with a large enough effect; inconclusive = small, poorly fitted or top-dose-only effect, or another doubt; inactive = no such curve, though single readings can be large; an effect the other way counts as inactive or inconclusive. Unless noted, % is set by controls: 0 for no effect and ±100 for the full control effect; potency is the fitted concentration of half-maximal effect.

SMILES | VDR inh | Sfp inh | ALOX12 inh | PLK1 PBD inh
O=C1NCN(c2ccccc2)C12CCN(CCCC(c1ccc(F)cc1)c1ccc(F)cc1)CC2 | -3.5% | 79.4µM*! | u | -20.2%
CN1CCCCCC1=Nc1ccc([N+](=O)[O-])cc1 | 3.5% | x | 124.8% | -12.2%
Nc1ccccc1Nc1ccc([N+](=O)[O-])cc1[N+](=O)[O-] | 3.6% | 5.3% | -8.2% | 2.0%
O=[N+]([O-])c1cccc(CN2CCN(c3cccc4[nH]ccc34)CC2)c1 | 8.5% | -0.5% | -4.7% | -14.2%
CSC1=NC(C)(C)C=C(/C=C/c2ccc(Cl)cc2)N1 | 31.6µM* | 39.8µM* | u | u
COC(=O)c1cc(S(=O)(=O)N(C)CC(=O)Nc2ccccc2F)cn1C | x | x | 1.7% | x
COc1ccc(C(C)(NC(C)=O)c2nc(-c3cccc(C#N)c3)cs2)cc1 (stereo not given) | x | x | u | -2.1%
O=C(/C=C/c1ccc([N+](=O)[O-])cc1)NC1CC2CCC1C2 (stereo not given) | u | -8.3% | 10.9% | 5.97µM*
O=C(CN1C(=O)c2ccccc2S1(=O)=O)NCCSCc1c(F)cccc1Cl | 12.2% | 3.4% | 8.91µM* | -3.4%
S=c1nc[nH]c2c1sc1nc(-c3ccccc3)c3c(c12)CCCC3 | 2.3% | 0.4% | 44.7µM* | 29.9µM*
CCOC(=O)NC1(NC2CCCCC2)Oc2ccccc2O1 | -11.7% | 56.2µM* | -45.9% | -3.5%
CCCCCSc1nc2c(cnn2-c2ccccc2)c(=O)[nH]1 | -1.8% | -4.9% | -5.6% | -6.0%
CCc1cnc(N2CCC(COc3ccc4c(cnn4CC[S+](C)(=O)[O-])c3)CC2)nc1 | x | x | 8.4% | x
Cc1ccc(-n2ncc3c2CCCC3NC(=O)c2ccccc2N2CCOCC2)cc1C (stereo not given) | -11.9% | -3.3% | u | -2.1%
O=C1/C(=C/c2c[nH]c3ccccc23)CCC/C1=C\c1c[nH]c2ccccc12 | -4.0% | 50.1µM* | -25.5% | 18.0%
COCCNC(=O)c1ccc2c(=O)n(CCCN3CCCC3=O)c(=S)[nH]c2c1 | -13.6% | 50.1µM* | 10.2% | 0.0%
Cc1ccc(/C=C2\C(=N)N3N=C(CC(=O)N4CCOCC4)SC3=NC2=O)o1 | -9.8% | 3.7% | u | 26.7µM*
CCC(C)(C)C1CCc2c(sc(NC(=O)c3ccccc3C)c2C#N)C1 (stereo not given) | x | x | 29.6% | x
N#Cc1cccc(NC(=S)Nc2ccccc2)c1 | -17.8% | -19.4% | -29.5% | 13.4µM*
O=C1C=C(NCc2ccccc2)c2ccccc2C1=O | 2µM* | 22.4µM* | u | u
CNS(=O)(=O)c1ccc(C)cc1 | 9.2% | 10.7% | -2.0% | -7.5%
COc1ccc(NC(=O)c2nnn(Cc3cccc(F)c3)c2N)c(OC)c1 | -10.1% | -4.8% | 7.4%[57.4 µM] | -7.7%
CCn1c(O)c(C=Nc2ccccc2)n(-c2ccccc2)c1=S | -7.5% | 79.4µM* | -11.5% | u
Cc1ccc(-n2c(N)c(C(=O)NCc3cccnc3)sc2=S)cc1 | -19.0% | 35.5µM* | u | 28.2µM*
CCC(c1nc2ccccc2[nH]1)n1c(=O)c(-c2ccco2)nc2ccccc21 (stereo not given) | x | x | 25.1µM* | -23.5%
SMILES | VDR inh | Sfp inh | ALOX12 inh | PLK1 PBD inh
O=C(NC1CCCC1)c1cccc2c1CCN2S(=O)(=O)c1ccccc1 | x | x | -0.4% | x
CCCN(CCC)S(=O)(=O)c1ccc(C(=O)N2CCn3c4c(c5cc(C)ccc53)CCCC42)cc1 (stereo not given) | 0.9% | x | -13.5% | x
CCc1cccc(NC(=O)CCS(=O)(=O)c2ccc3c(c2)NC(=O)CO3)c1 | -9.9% | 17.0% | 13.1% | 26.7µM*
c1cnc(-c2n[nH]c(C3CCCCN3)n2)cn1 (stereo not given) | x | x | 60.8% | x
Cc1cc(Cl)nc2c(C(C)C)cccc12 | -20.7% | 18.9% | -9.6% | 16.8µM*
COc1ccccc1CN1CCNC(=O)C1CC(=O)NCCCN1CCCC1=O (stereo not given) | -10.2% | -6.4% | 26.6% | -20.4%
C=CCOC(=O)/C=C/C(=O)NC(N)=O | u | 20µM* | 55.4% | u
O=C1CCCN2N=C(SCC(=O)Nc3ccc([N+](=O)[O-])cc3)SC2=N1 | u | 0.0% | 13.9% | 37.7µM*
CCOC(=O)c1cc2c(=O)n3ccccc3nc2n(Cc2ccccc2)c1=N | -2.4% | 14.6% | 0.0% | -26.2%
CCn1nc(C)cc1C(=O)NCC1Cc2cccc(-c3cccnc3)c2O1 (stereo not given) | x | x | 2.9% | x
CC(C)(C)c1ccc(/C=C/C(=O)Nc2cccnc2)cc1 | 0.0% | 3.8% | 0.1% | 2.7%
CC(=O)OCC1OC(n2ccc3ccccc32)C(OC(C)=O)C(OC(C)=O)C1OC(C)=O (stereo not given) | -3.4% | 14.3% | -19.0% | 26.7µM*
CCCC[C@@H]1Cc2[nH][nH]c(=O)c2[C@H](c2ccc(C(C)C)cc2)O1 | x | x | -28.0% | 9.47µM*
O=C(Cn1cccc1C(=O)c1ccccc1)NCc1cccc(Cl)c1 | -20.6% | -3.1% | 0.0% | 23.8µM*
c1ccc2oc(-c3csc(N4CCOCC4)n3)cc2c1 | u | 56.2µM* | -18.9% | -17.6%
